Assay outcomes deposited in PubChem BioAssay by National Center for Advancing Translational Sciences (NCATS).
Only some compounds are listed: those with a hit (about 11% of all), similar ones and a draw of the others.
NPR1 antag: antagonists of human natriuretic peptide receptor Npr1; AID 1347048; hit rate 1.6% among 76,000; HEK293 hNpr1 GloSensor cGMP, ANP-stimulated luminescence; P16066; Potency, µM (doses to about 46.3 µM), for inactives: at the top dose activity change, negative = inhibition, actives largely listed as inhibitors; calls by dose curve; further: nearly all actives have a fitted effect of over 60% in size
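Compound pre-incubated 30 min at room temperature on GloSensor-loaded HEK293 cells stably carrying hNpr1 and the pGS-40F cGMP biosensor. Stimulation uses hNppA at 0.1 nM final; luminescence is taken at baseline and 20 min post-agonist.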
NIH3T3 tox: cytotoxic compounds in NIH 3T3 cells | Potency, µM (titrated, usually from 96.7 µM), inactives show at the highest dose activity change, negative = cytotoxicity, actives largely listed as inhibitors | hit rate 4.3% among 94,000 | NIH 3T3 viability, CellTiter-Glo ATP luminescence, 48-72 h; further: nearly all actives have a fitted effect of over 55% in size
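Mouse fibroblast NIH 3T3 cells, 400 per well, received compound via pintool and were incubated for 48 or 72 hr prior to CellTiter-Glo ATP luminescence measurement.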
FLuc inh: Photinus pyralis luciferase inhibition. purified P. pyralis luciferase, luminescence, biochemical. Potency, µM (top dose mostly 115 µM), most hits filed as inhibitors. hit rate 2.5% among 76,000. AID 1347043; further: nearly all actives have a fitted effect of over 65% in size
Target sequence (P08659 whole entry, looked up): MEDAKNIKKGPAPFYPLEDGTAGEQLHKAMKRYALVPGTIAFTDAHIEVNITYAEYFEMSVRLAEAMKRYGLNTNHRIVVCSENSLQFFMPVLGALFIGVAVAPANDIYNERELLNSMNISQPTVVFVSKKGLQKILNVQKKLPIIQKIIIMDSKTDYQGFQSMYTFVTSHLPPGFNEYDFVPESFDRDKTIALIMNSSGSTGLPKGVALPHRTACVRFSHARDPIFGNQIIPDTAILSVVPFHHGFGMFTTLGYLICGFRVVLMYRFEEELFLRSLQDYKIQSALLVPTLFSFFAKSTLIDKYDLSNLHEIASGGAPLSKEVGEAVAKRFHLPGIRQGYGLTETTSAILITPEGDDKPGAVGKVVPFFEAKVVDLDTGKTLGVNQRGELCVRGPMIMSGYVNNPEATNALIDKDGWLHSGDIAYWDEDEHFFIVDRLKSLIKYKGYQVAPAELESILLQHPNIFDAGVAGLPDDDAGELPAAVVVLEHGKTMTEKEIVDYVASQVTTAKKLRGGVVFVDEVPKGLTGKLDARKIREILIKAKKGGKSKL
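Purified 10nM P. pyralis luciferase with 10uM D-luciferin and 10uM ATP in 50mM Tris acetate pH 7.5, 10mM Mg acetate, 0.01% Tween-20, 0.05% BSA. qHTS titration; luminescence read by CCD imager.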
HEK293 tox: HEK 293 cell cytotoxicity. hit rate 6.6% among 94,000. Potency, µM (top dose mostly 115 µM), for inactives: top-dose activity change, negative = cytotoxicity, hits mostly inhibitors. HEK 293 viability, ATP luminescence (CellTiter-Glo), 48-72 h; further: nearly all actives have a fitted effect of over 60% in size
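Read-out: CellTiter-Glo ATP luminescence. Cells: HEK 293, 250 cells/well. Exposure: 48 or 72 hr, 37 degree Celsius.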
* hit, by the source's call; i = inactive; ? = inconclusive; nt = no result shown; [ ] = remark or other dose. Unless noted, the call rests on the fitted dose curve; in most records, active means well fitted curve in the direction sought with a large enough effect; inconclusive means small, poorly fitted or top-dose-only effect, or another doubt; inactive means no such curve, though single readings can be large; an effect the other way counts as inactive or inconclusive. On the % scale 0 is the no-effect control and ±100 the full control effect; potency means the concentration at half of the fitted maximal effect.

SMILES	NPR1 antag	NIH3T3 tox	FLuc inh	HEK293 tox
Cc1nn2c(c1-c1ccccc1-c1ccccc1)N(C(=O)Cc1ccccn1)CCC2	-10%[70.6 µM]	-4%[138 µM]	i	?
O=c1ncn(CC2CC2)c2ccc(N3CCC(c4ccccc4)CC3)nc12	-2%[70.6 µM]	-22%[138 µM]	56µM*	?
CN1c2cc(C(=O)Nc3ccc(Oc4ccccc4)cc3)ccc2C(=O)N2CCCCC21 (stereo unspecified)	?	?	50µM*	?
COC(=O)[C@@H]1Cc2c([nH]c3ccccc23)[C@H]2C[C@@H](NCCCn3ccnc3)C[C@@H](c3ccc(F)cc3)N21	-2%	25µM*	i	25µM*
COc1ccc(NC(=O)CN2C(=O)NC3(CCC(C(C)(C)C)CC3)C2=O)c(OC)c1 (stereo unspecified)	0%	?	i	35µM*
CCOC(=O)[C@@H]1[C@@H](OC(N)=O)C(=O)N(Cc2ccccc2)C12CCN(C(=O)CC(C)C)CC2	nt	-9%	nt	?
COc1cccc(N2CCN(c3nc(C(=O)NCc4ccco4)cs3)CC2)c1	-9%	?	i	45µM*
Cc1ccc(-c2noc([C@@H]3Cc4nc[nH]c4CN3Cc3ccccc3)n2)cc1	-12%[70.6 µM]	79µM*	?	100µM*
Cn1ccc2c(C(=O)NCCC(N)=O)nc(-c3ccccc3C(F)(F)F)cc21	4%[70.6 µM]	?	i	?
COc1ccc(C2Cn3nnc(C(=O)N4CCN(C(=O)c5c(F)cccc5F)CC4)c3CO2)cc1 (stereo unspecified)	-2%	?	i	?
O=C(Cc1ccc(F)cc1)NC1CN(c2ccnc3ccnn23)C1	nt	-29%[138 µM]	nt	-27%[172 µM]
CC(C)C(=O)N1CCC2(CC1)OC(=O)N(Cc1ccccc1)C2(C)c1cccnc1 (stereo unspecified)	2%[70.6 µM]	20µM*	i	-17%[172 µM]
Fc1cccc(-c2cnc([C@@H]3COCCN3Cc3ccccc3)[nH]2)c1	-21%[70.6 µM]	?	i	?
C[S+](=O)([O-])c1ccc(-c2nccc3c(=O)cc(-c4cccnc4)oc23)cc1	-3%[70.6 µM]	25µM*	i	?
CCOc1ccccc1C(=O)NC1CCN(c2cc(-c3ccc(OC)cc3)[nH]n2)CC1	-19%	35µM*	i	?
N#Cc1cccc(CN2CC3(COCC(=O)N(Cc4cccc(OC(F)(F)F)c4)C3)C2)c1	-7%	28µM*	i	?
CNC(=O)[C@H]1CN(C(=O)OCc2ccccc2)[C@]2(C)C(=O)N(CCOC)c3ccccc3[C@H]12	nt	-22%[46.1 µM]	nt	?
Cc1cccc(CC(C)NC(=O)c2ccc3nc(Cc4ccccc4F)oc3c2)n1 (stereo unspecified)	1%	-23%	?	?
COc1ccccc1CNC[C@H]1Cn2cc(-c3ccccc3OC)nc2CO1	-1%[70.6 µM]	79µM*	i	112µM*
COCCNC(=O)[C@H]1C[C@H](Oc2ccccc2)CN1Cc1cn(C)c2ccccc12	8%	-27%	i	40µM*
Cc1ccc(C(=O)NC2CCN(c3cc(-c4ccccc4)[nH]n3)CC2)cc1F	-14%	35µM*	i	?
CN(Cc1cccnc1)c1nc2c(c(=O)[nH]1)CCN(Cc1ccc(F)cc1F)CC2	-25%	?	i	?
O=C(Nc1ccccc1)c1ccc(Cn2ccn3nc4c(c3c2=O)CCCC4)cc1	-2%	?	i	16µM*
COCCN1Cc2ccc(NCc3ccccc3)nc2C(C)(C(=O)Nc2ccccc2)C1 (stereo unspecified)	-14%[70.6 µM]	?	i	50µM*
Cc1nc(-c2cccc(Cl)c2)n(CC(=O)NCc2ccc(F)cc2)c(=O)c1CCO	-14%	?	i	?
SMILES	NPR1 antag	NIH3T3 tox	FLuc inh	HEK293 tox
O=C(C1CC1)N1CCC2(CC1)CC(c1cccc(C(F)(F)F)c1)=NO2	nt	?	nt	56µM*
O=C1CS(=O)C2(CCN(S(=O)(=O)Cc3ccccc3)CC2)N1CC1CC1 (stereo unspecified)	-3%	1%	i	-8%
CCOC(=O)CNC(=O)N1CCC(N2C(=O)C3(CCCCC3)C2c2ccncc2)CC1 (stereo unspecified)	1%	-1%	i	-8%
Oc1cccc(Nc2cnc3ccc(-c4ccc(F)cc4)nn23)c1	-18%[70.6 µM]	?	20µM*	?
COc1cc(F)ccc1C(C(=O)O)N1CCC(Oc2cccc(F)c2)CC1 (stereo unspecified)	7%	-8%	i	-1%
c1csc(CN2Cc3[nH]cnc3C[C@H]2c2nc(-c3ccncc3)no2)c1	-28%[70.6 µM]	?	i	?
COc1cccc(-c2cccc(C(=O)N3CCN([S+](=O)([O-])c4cccc(C(F)(F)F)c4)CC3)c2)c1	nt	-20%	nt	?
Cc1ccc(Nc2ccnc(N3CCC(NC(=O)c4cccc(Cl)c4)CC3)n2)cc1	nt	40µM*	nt	?
CCn1cnnc1CC1CCCN(C(=O)c2cccc(F)c2)C1 (stereo unspecified)	nt	-7%	nt	i
COC(=O)N1CCN(C(=O)c2nc3cccnc3n(-c3ccccc3OC)c2=O)CC1	nt	i	nt	-7%
O=C(Nc1ccccc1)N1CCC2(CC1)SCC(=O)N2c1ccc(Cl)cc1	-4%	?	22µM*	?
Cc1ccc(NC(=O)N2CCCCC2c2noc(COc3ccc(F)cc3)n2)cc1F (stereo unspecified)	-26%	?	i	45µM*
COc1ccc(C(=O)N[C@@H]2C=C[C@@H](c3c(C)nn(-c4ccc(C)c(Cl)c4)c3C)C2)cc1	?	?	32µM*	?
Cc1nn(-c2ccccc2)c2c1C(C1CC1)N(C1CCN(Cc3ccsc3)CC1)C2=O (stereo unspecified)	nt	-19%	nt	-10%
CCCCn1c(=O)c(C(=O)NC)nc2cccnc21	nt	1%[138 µM]	nt	i
COc1cccc(-c2cc(C(=O)N3CCC(Cn4cccn4)CC3)[nH]n2)c1	1%	?	32µM*	-1%
COCCN1CCC2(C1)CN(C)c1ccc(C(=O)NCC3CC3)cc12 (stereo unspecified)	1%[70.6 µM]	?	i	-27%[172 µM]
COc1ccc(NC(=O)CCC2CCCN(C(=O)c3ccccc3SC)C2)cc1Cl (stereo unspecified)	13µM*	?	?	?
COc1ccc(-c2cc(N3CCC(NC(=O)c4cccc(N(C)C)c4)C3)n[nH]2)cc1 (stereo unspecified)	-19%	?	?	?
O=C(NC1CCCCC1)N1Cc2[nH]cnc2C[C@H]1c1nc(-c2cccc([N+](=O)[O-])c2)no1	-4%	?	i	-15%
COc1ccc(-c2ccc3ncc(Nc4ccncc4)n3n2)cn1	-3%[70.6 µM]	?	i	100µM*
NC(=O)c1cccc(CN2CCC3(Cc4ccccc4N(C(=O)c4ccc(Cl)cc4)C3)C2)c1 (stereo unspecified)	nt	?	nt	35µM*
O=C(NC1C=CS(=O)(=O)C1)c1ccc2nc(-c3ccc(F)cc3)cn2c1 (stereo unspecified)	4%	?	40µM*	45µM*
O=C(C[C@@H]1CCNC[C@@H]1Cc1cc(COc2ccccc2)on1)NCc1ccccc1	-26%[70.6 µM]	?	i	79µM*
